The source made the active and inactive calls.
Experiments:
[1] = system: Plasmodium falciparum Sir2 (PF13_0152, Sir2A); assay: Plasmodium falciparum Sir2A binding compounds – biochemical, small-molecule microarray, 635 nm fluorescence, primary screen (AID 1098); conditions: fluorescence 635 nm, higher = more signal;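 note: score merges spot fluorescence intensity with its signal-to-noise ratio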
[2] = probe aDKK1 binding to arrayed compounds – biochemical, biotinylated probe, 635/667 nm fluorescence, primary screen (AID 1099); conditions: small-molecule microarray, higher = more signal;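 note: score merges 667nm spot fluorescence with signal to noise across triplicate slides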
[3] = probe aCHRDL2 binding to arrayed compounds – biochemical, biotinylated probe, 635/667 nm fluorescence, primary screen (AID 1100); conditions: small-molecule microarray, higher = more signal
[4] = change in splice reporter luminescence, either direction, cell-based, HEK293, spliceosome inhibition project, primary screen (AID 1101); conditions: HEK293 splicing luciferase reporter, 24 h, higher = more signal, called active from +8 up or from −8 down;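 note: HEK293 cells carrying a splicing-competent luciferase reporter gene; test concentration not given here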
[5] = biological target: Fibroblast growth factor 10 (Homo sapiens) (UniProt O15520); assay: compounds binding fibroblast growth factor 10 – biochemical, small-molecule microarray, 635 nm fluorescence, primary screen (AID 1102); conditions: FGF10 binding, fluorescence 635 nm, higher = more signal
Chain of Fibroblast growth factor 10 (Homo sapiens) (O15520 whole entry, looked up): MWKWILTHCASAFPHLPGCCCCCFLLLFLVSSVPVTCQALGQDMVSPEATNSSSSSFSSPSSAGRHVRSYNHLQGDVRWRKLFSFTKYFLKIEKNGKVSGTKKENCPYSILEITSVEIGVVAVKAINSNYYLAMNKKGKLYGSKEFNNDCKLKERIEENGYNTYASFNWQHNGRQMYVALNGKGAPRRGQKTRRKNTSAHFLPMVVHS

[6] = system: glycogen synthase kinase-3 (GSK3A per assay name; protocol says GSK3B); assay: compounds binding glycogen synthase kinase-3 – biochemical, small-molecule microarray, 635 nm fluorescence, GSK3A, primary screen (AID 1103); conditions: fluorescence 635 nm, higher = more signal; note: the record names both GSK3A and GSK3B
[7] = biological target: Epidermal growth factor receptor (Homo sapiens) (UniProt P00533); assay: compounds binding epidermal growth factor receptor – biochemical, small-molecule microarray, 635 nm fluorescence, primary screen (AID 1104); conditions: EGFR binding, higher = more signal;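 note: score merges 667 nm emission intensity with spot signal to noise over triplicate slides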
Chain of Epidermal growth factor receptor (Homo sapiens) (P00533 whole entry, looked up): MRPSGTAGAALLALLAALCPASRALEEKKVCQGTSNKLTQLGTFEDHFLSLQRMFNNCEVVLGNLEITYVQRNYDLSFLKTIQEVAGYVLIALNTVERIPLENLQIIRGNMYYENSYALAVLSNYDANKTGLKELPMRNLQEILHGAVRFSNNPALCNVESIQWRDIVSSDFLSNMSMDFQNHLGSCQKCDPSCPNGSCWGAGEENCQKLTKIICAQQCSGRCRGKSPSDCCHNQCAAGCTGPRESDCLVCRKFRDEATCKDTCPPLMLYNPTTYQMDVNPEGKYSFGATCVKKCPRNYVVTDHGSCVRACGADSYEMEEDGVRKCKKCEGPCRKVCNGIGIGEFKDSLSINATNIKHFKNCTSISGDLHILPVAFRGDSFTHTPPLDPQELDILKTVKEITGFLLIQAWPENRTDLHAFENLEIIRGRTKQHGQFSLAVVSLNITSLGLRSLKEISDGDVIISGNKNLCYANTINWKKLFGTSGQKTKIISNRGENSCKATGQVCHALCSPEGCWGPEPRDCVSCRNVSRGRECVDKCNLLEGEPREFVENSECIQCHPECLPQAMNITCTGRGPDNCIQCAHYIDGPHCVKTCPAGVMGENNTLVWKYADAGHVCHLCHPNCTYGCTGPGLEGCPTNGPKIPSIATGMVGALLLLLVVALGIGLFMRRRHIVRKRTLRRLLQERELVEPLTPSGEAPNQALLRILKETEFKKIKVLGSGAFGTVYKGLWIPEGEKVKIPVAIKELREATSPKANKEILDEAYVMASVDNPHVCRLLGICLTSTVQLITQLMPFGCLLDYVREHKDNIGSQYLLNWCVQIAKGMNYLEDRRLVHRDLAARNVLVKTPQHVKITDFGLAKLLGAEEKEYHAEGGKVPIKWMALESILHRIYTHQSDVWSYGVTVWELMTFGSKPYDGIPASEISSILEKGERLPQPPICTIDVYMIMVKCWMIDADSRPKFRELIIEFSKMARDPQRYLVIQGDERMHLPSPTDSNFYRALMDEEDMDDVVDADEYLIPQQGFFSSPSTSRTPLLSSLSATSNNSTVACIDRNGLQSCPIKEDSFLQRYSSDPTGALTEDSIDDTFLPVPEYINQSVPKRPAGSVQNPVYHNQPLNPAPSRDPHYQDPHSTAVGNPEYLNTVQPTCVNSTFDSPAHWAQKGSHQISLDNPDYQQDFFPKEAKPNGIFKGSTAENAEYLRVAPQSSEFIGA

[8] = biological target: Follistatin-related protein 3 (Homo sapiens) (UniProt O95633); assay: compounds binding follistatin-related protein 3 – biochemical, small-molecule microarray, 635 nm fluorescence, primary screen (AID 1105); conditions: FSTL3 binding, higher = more signal;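 note: score merges emission near 667 nm and signal to noise per printed spot across three slides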
Chain of Follistatin-related protein 3 (Homo sapiens) (O95633 whole entry, looked up): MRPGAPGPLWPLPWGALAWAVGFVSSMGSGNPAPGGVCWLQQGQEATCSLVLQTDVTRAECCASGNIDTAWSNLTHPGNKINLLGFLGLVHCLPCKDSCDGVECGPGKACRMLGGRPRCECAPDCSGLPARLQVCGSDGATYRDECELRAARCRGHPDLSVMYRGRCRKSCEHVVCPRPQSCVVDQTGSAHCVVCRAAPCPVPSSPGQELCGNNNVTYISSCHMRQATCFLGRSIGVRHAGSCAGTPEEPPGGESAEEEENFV

[9] = biological target: Dickkopf-related protein 1 (Homo sapiens) (UniProt O94907); assay: small molecules binding DKK1 protein – biochemical, small-molecule microarray, 635 nm fluorescence scan, primary screen (AID 1106); conditions: higher = more signal;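 note: score merges emission near 667 nm with signal to noise over three replicate slides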
Chain of Dickkopf-related protein 1 (Homo sapiens) (O94907 whole entry, looked up): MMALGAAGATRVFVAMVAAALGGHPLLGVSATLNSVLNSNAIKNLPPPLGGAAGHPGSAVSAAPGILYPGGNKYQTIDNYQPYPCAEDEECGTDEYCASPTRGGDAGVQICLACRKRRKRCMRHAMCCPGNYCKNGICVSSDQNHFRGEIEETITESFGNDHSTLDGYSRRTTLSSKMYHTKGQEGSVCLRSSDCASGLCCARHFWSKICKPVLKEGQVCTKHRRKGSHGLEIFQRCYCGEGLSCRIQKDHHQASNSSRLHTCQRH

[10] = system: Inhibin beta A chain (activin A); assay: small molecules binding activin A – biochemical, small-molecule microarray, 635 nm fluorescence scan, primary screen (AID 1107); conditions: INHBA, higher = more signal;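 note: mouse activin A protein probed at 4.33 µg/mL on printed slides; score merges bound-protein fluorescence near 667 nm with spot signal-to-noise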
[11] = system: Human papillomavirus type 1a protein E7 (residues 44-93); assay: small molecules binding HPV E7 44-93 – biochemical, small-molecule microarray, residues 44-93, 635 nm fluorescence, primary screen (AID 1108); conditions: fluorescence 635 nm, higher = more signal;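 note: E7 fragment applied at 1 µg/mL in TBST for 1 h at 4 C; score combines spot fluorescence with its signal to noise ratio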
[12] = hepatitis C replication reporter changes, two-sided – Huh7 cells, luciferase reporter, HCV replication inhibitor project, primary screen (AID 1109); conditions: Huh7 HCV replicon luciferase reporter, 48 h; higher = more signal;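 note: huh7 hepatoma cells harbouring a luciferase neomycin HCV replicon reporter; luciferase luminescence as measure of HCV replicon replication; test concentration not given here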
[13] = biological target: Left-right determination factor 2 (Homo sapiens) (UniProt O00292); assay: small molecules binding LEFTY2 protein – biochemical, small-molecule microarray, 635 nm fluorescence scan, primary screen (AID 1110); conditions: higher = more signal
Chain of Left-right determination factor 2 (Homo sapiens) (O00292 whole entry, looked up): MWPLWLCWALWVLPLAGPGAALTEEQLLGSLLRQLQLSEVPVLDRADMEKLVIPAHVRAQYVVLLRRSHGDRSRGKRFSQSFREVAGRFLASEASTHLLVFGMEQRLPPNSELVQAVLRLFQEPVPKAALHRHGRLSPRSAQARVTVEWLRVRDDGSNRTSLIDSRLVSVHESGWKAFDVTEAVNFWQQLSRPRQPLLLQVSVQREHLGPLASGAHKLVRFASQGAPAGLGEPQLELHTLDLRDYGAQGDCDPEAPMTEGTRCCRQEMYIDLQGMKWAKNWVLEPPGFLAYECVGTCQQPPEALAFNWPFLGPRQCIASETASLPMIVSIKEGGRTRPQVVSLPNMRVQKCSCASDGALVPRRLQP

[14] = biological target: Calmodulin-1 (Homo sapiens) (UniProt P0DP23); assay: small molecules binding calmodulin-1 with EGTA – biochemical, small-molecule microarray, Cy5-labelled CALM1, profiling panel (AID 1111); conditions: Cy5-CALM1 binding fluorescence, higher = more signal;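 note: labelled calmodulin applied in Tris saline Tween buffer holding calcium plus EGTA and DTT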
[15] = biological target: Calmodulin-1 (Homo sapiens) (UniProt P0DP23); assay: small molecules binding Ca-loaded calmodulin-1 – biochemical, small-molecule microarray, Cy5-labelled CALM1, plus calcium, artefact control for SMM control-protein annotation, profiling panel (AID 1112); conditions: Cy5-CALM1 binding fluorescence, higher = more signal;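 note: score merges spot fluorescence with signal to noise from triplicate slides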
[16] = probe aWnt5a binding to arrayed compounds – biochemical, biotinylated probe, 635/667 nm fluorescence, primary screen (AID 1113); conditions: small-molecule microarray, higher = more signal;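 note: score merges 667 nm fluorescence intensity with signal-to-noise per printed feature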
[17] = probe aShh binding to arrayed compounds – biochemical, biotinylated probe, 635/667 nm fluorescence, primary screen (AID 1114); conditions: small-molecule microarray, higher = more signal;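 note: probe is biotin-labelled aShh protein from a stem cell growth factor screen; measures binding of labelled protein to compounds printed on the slide; score merges feature fluorescence at 667 nm with signal-to-noise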
[18] = probe aNog binding to arrayed compounds – biochemical, biotinylated probe, 635/667 nm fluorescence, primary screen (AID 1115); conditions: small-molecule microarray, higher = more signal;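 note: probe is biotinylated aNog protein used at 0.15 µg/mL for 1 h at 4 C; z-score combines 667 nm fluorescence of each spot with its signal to noise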
[19] = biological target: Torsin-1A-interacting protein 1 (Homo sapiens) (UniProt Q5JTV8); assay: compound microarray binding of lysate hLAP1 – cell lysate, small-molecule microarray, COS7 lysate, 635/667 nm fluorescence, primary screen (AID 1116); conditions: 635 nm fluorescence, higher = more signal
Chain of Torsin-1A-interacting protein 1 (Homo sapiens) (Q5JTV8 whole entry, looked up): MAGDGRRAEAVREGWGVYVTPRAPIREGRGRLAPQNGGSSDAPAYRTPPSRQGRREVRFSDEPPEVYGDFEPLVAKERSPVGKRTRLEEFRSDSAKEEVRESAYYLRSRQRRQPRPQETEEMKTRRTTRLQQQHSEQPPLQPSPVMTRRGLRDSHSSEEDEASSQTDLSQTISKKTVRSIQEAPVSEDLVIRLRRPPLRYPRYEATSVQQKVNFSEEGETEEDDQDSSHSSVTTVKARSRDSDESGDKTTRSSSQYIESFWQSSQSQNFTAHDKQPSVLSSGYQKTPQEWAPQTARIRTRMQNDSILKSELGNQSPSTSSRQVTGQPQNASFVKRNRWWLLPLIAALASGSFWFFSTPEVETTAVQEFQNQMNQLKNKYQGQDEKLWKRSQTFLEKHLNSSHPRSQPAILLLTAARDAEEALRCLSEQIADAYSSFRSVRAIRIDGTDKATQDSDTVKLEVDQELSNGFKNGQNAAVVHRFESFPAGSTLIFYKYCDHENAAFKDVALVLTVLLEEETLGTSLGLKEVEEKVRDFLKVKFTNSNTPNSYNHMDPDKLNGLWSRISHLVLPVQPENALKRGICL

[20] = biological target: Alpha-bungarotoxin (Bungarus multicinctus) (UniProt P60615); assay: compounds binding labelled alpha-BTX control protein – biochemical, small-molecule microarray, Alexa647 label, 635/667 nm fluorescence, artefact control for SMM control protein annotation, profiling panel (AID 1117); conditions: alpha-BTX-A647 binding fluorescence, higher = more signal
Chain of Alpha-bungarotoxin (Bungarus multicinctus) (P60615 whole entry, looked up): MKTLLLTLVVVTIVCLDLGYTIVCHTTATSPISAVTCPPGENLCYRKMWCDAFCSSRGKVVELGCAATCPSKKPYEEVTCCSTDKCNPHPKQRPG

Row | SMILES | composite z-score [1] | composite z-score [2] | composite z-score [3] | z-score [4] | composite z-score [5] | composite z-score [6] | composite z-score [7] | composite z-score [8] | composite z-score [9] | composite z-score [10] | composite z-score [11] | z-score [12] | composite z-score [13] | composite z-score [14] | composite z-score [15] | composite z-score [16] | composite z-score [17] | composite z-score [18] | composite z-score [19] | composite z-score [20]
1 | CC(C)(C)N1CC=CC23O[C@@H]4C=CCCOC(=O)C4[C@H]2C(=O)N(CCCCCCO)[C@@H]3C1=O (stereo not given in full) | 1.34 | 0.017 | 0.0876 | 0.416 (inactive) | -0.0479 | -0.404 | -1.09 | -0.63 | -0.983 | 0.406 | 0.315 | 0.0358 | -0.807 | -0.338 | 0.195 | -0.167 | -0.352 | -0.0207 | 0.348 | 1.07
2 | NC(=O)NCC#Cc1ccc2c(c1)[C@]1(C(=O)N2)[C@H](c2ccc(OCCO)cc2)N2[C@H](c3ccccc3)[C@H](c3ccccc3)OC(=O)[C@H]2[C@@H]1C(=O)O | 1.05 | 0.151 | 0.654 | -0.708 (inactive) | -0.808 | -1.84 | -0.716 | -0.567 | -0.57 | 0.993 | -0.979 | -0.591 | -0.644 | 0.024 | 0.991 | -0.122 | -0.102 | 0.281 | 0.561 | 2.44
3 | C=CCC(OC(C)=O)[C@@H]1[C@@H](N(Cc2ccc(-c3ccccc3)cc2)C(=O)c2cccc3ccccc23)c2cc(OCCCO)ccc2N1C(=O)Cc1ccc(OC)cc1 (stereo not given in full) | 0.057 | 0.267 | 0.516 | -0.149 (inactive) | 0.345 | -0.102 | 0.0253 | 0.13 | -0.113 | 1.37 | -0.69 | -0.235 | -0.526 | -0.424 | 0.618 | -0.0405 | -0.0293 | -0.202 | -0.278 | 0.313
4 | CN(C)CCCC[C@@H]1NC(=O)[C@H]2C[C@@H](C(=O)O)[C@@H](c3ccc(O)cc3)N2C1=O | 2.03 | 2.45 | 1.64 | -1.28 (inactive) | 1.55 | 1.44 | 1.85 | 1.53 | 2.03 | 1.98 | 1.55 | -0.0575 | 1.62 | 2.44 | 1.23 | 0.866 | 1.5 | 3 | 4.54 | 3.2
5 | CCCCC(O)C1C=CC2C(=O)N(c3ccccc3)C(=O)C2N1Nc1ccc(C#N)cc1 (stereo not given) | 1.11 | 1.12 | 0.906 | 0.12 (inactive) | 0.398 | 0.383 | 0.0738 | -0.0673 | -0.579 | 0.513 | 1.02 | -0.115 | 0.123 | 1.06 | 0.929 | -0.0125 | 0.337 | 1.19 | 0.385 | 1.01
6 | C=C(COC)C(=O)CC[C@@H](OC(=O)c1ccccc1-c1ccccc1C(=O)O)c1ccc(OCCO)cc1 | 0.398 | -0.321 | 0.0721 | 0.833 (inactive) | 0.983 | -0.278 | -0.487 | 0.684 | 0.0668 | 1.08 | -0.0675 | -1.88 | 0.079 | -0.601 | -0.942 | -0.145 | -0.304 | 0.338 | 1.21 | -0.0978
7 | CCOc1cc(C(O)C2C=CC3C(=O)N(c4ccccc4)C(=O)C3N2Nc2ccccc2F)ccc1O (stereo not given) | 1.53 | 1.42 | 0.762 | 0.101 (inactive) | 0.208 | -0.186 | 0.232 | -0.271 | -0.344 | 0.604 | 0.357 | -0.299 | -0.325 | 0.182 | 0.479 | 0.302 | 0.536 | 1.71 | -0.321 | 0.762
8 | C=CCNC(=O)[C@H]1[C@@H]2C(=O)O[C@@H](c3ccccc3)[C@@H](c3ccccc3)N2[C@@H](c2ccc(OCCO)cc2)[C@]12C(=O)Nc1ccc(C#CC3(O)CCCCCC3)cc12 | 1.19 | 0.514 | 0.446 | -0.313 (inactive) | 1.29 | 1.3 | 0.982 | 1.29 | 0.527 | 0.996 | 1.24 | -2.33 | 0.954 | 1.29 | 0.229 | -0.0607 | -0.0146 | 0.74 | 1.47 | 1.74
9 | COCCCNC(=O)[C@@H]1c2ccccc2C(=O)N(Cc2ccc(OC(F)(F)F)cc2)[C@H]1c1ccc(CO)cc1 | 0.499 | 0.21 | 0.215 | 0.0366 (inactive) | 0.393 | 0.723 | 0.0725 | 0.481 | 0.743 | 0.639 | 1.1 | -0.223 | 0.0983 | 0.0389 | -0.269 | 0.0215 | -0.0035 | -0.553 | 0.378 | 0.516
10 | COC(=O)[C@@]1(Cc2ccc(F)cc2)[C@H]2c3cc(C(=O)N4CCCC4)n(CCc4ccccn4)c3C[C@H]2CN1C(=O)c1ccccc1 | 0.785 | 0.507 | 1.02 | -1.31 (inactive) | 0.577 | -0.73 | -0.559 | -0.575 | -0.554 | 0.987 | 0.724 | -0.74 | -0.27 | 1.16 | 0.42 | 0.136 | 0.887 | 1.53 | 0.294 | 0.0045
11 | CC1CC/C=C\[C@H]2OC34C=CCN(c5ccc(Cl)cc5)C(=O)[C@H]3N(CCCCCCO)C(=O)[C@]4(C)C2C(=O)O1 (stereo not given in full) | 0.597 | -0.13 | 0.747 | 0.104 (inactive) | -0.533 | -0.594 | -0.726 | -0.931 | -1.43 | 0.0845 | 0.0258 | -0.0973 | -1.56 | -0.249 | 0.864 | -0.262 | -0.138 | 0.0112 | -0.377 | -0.856
